Reference: PubChem BioAssay (EPA / NIEHS)
Records with an inconclusive call do not appear. Active and inactive are the calls of the source. How the source made its calls, unless noted: active means hit-call score of the fitted dose curve at least 0.9, where 1 is the maximum; inconclusive means response in the unintended direction; inactive means score below 0.9.

How the values were obtained:
[1] = read-out: X-box binding protein 1 (XBP1), XBP1 (gene 7494); experiment: LTEA_HepaRG_XBP1: Life Technologies and Expression Analysis (LTEA) Assay for X-box binding protein 1 (XBP1) using HepaRG (AID 2283540; active means hit-call score of the fitted dose curve at least 0.9, where 1 is the maximum; inactive means score below 0.9); details: mRNA level, 48 h; actives raise or lower the signal
Method in brief: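 Transcript levels of XBP1, measured by qRT-PCR and normalised to three housekeeping genes, were fitted bidirectionally relative to 0.5% DMSO controls. Human HepaRG cells received eight-point half-log dilutions from 100 uM for 48 h.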

[2] = LTEA_HepaRG_LDH_cytotoxicity: Cytotoxicity Assessment in the Life Technologies and Expression Analysis (LTEA) Assay (AID 2283563);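 on AC50: LDH activity released into spent culture medium as a marker of cell death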
Method in brief: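 Cells were thawed and plated for 48 h. Medium was then replaced with serum-free induction medium. Chemicals (8 half-log points, maximum 100 uM, 0.5% DMSO) were added in duplicate for 48 h, after which spent medium was assayed for LDH.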

[3] = TOX21_p53_BLA_p2_viability: Viability Assessment in the Tox21 HCT-116 p53 Agonism Beta-lactamase Assay, Phase 2 (AID 2283591);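 further: compound exposure lasted 16 h at 37 °C; actives lower the ATP signal meaning cytotoxicity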
Method in brief: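 HCT-116 p53-bla cells (4000/well) rested 5 h at 37C, then received compounds in DMSO (217-fold dilution) for 16 h at 37C, 5% CO2. After the CCF4 read, CellTiter-Glo was added; ATP luminescence was read after 30 min at room temperature.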

[4] = target: Cellular tumor antigen p53 (Homo sapiens) (UniProt P04637); experiment: TOX21_p53_BLA_p2_ratio: Tox21 HCT-116 p53 Agonism Beta-lactamase Assay, Ratio, Phase 2 (AID 2283592)
Method in brief: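 Plated HCT116 p53-bla cells (4000/well) received compound after 5 h, then 16 h at 37C/5% CO2. CCF4-AM added, 2 h RT. Ratio of 460 to 530 nm emission taken as the p53 reporter signal.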

[5] = target: Cellular tumor antigen p53 (Homo sapiens) (UniProt P04637); experiment: TOX21_p53_BLA_p3_ratio: Tox21 HCT-116 p53 Agonism Beta-lactamase Assay, Ratio, Phase 3 (AID 2283596)
Method in brief: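 Cells were seeded at 4000/well, rested 5 h at 37C, then dosed with DMSO compound solutions (217-fold dilution) for 16 h. CCF4-AM substrate was loaded for 2 h at room temperature, and the 460/530 nm emission ratio was fitted for gain of signal versus DMSO.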

[6] = TOX21_p53_BLA_p4_viability: Viability Assessment in the Tox21 HCT-116 p53 Agonism Beta-lactamase Assay, Phase 4 (AID 2283597);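 further: hits lower the luminescence signal meaning cytotoxicity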
Method in brief: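 Readout: ATP luminescence (CellTiter-Glo), measured 30 min after reagent addition at RT. The reagent followed a 2 h CCF4-AM incubation, and the cells had been exposed to compound for 16 h at 37C.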

[7] = target: Cellular tumor antigen p53 (Homo sapiens) (UniProt P04637); experiment: TOX21_p53_BLA_p5_ratio: Tox21 HCT-116 p53 Agonism Beta-lactamase Assay, Ratio, Phase 5 (AID 2283599)
Method in brief: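 HCT-116 cells carrying a p53-inducible beta-lactamase reporter were seeded at 4000 cells/well and dosed after 5 h with compound in DMSO (217-fold dilution). After 16 h at 37C, CCF4-AM substrate was added for 2 h, and the 460/530 nm emission ratio was scored as gain-of-signal versus DMSO.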

[8] = TOX21_p53_BLA_p5_viability: Viability Assessment in the Tox21 HCT-116 p53 Agonism Beta-lactamase Assay, Phase 5 (AID 2283600)
Method in brief: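 Workflow: seed 4000 cells per well, wait 5 h, add compounds (DMSO, 217-fold dilution), incubate 16 h, load CCF4-AM 2 h, add CellTiter-Glo, read luminescence after 30 min.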

[9] = target: Cellular tumor antigen p53 (Homo sapiens) (UniProt P04637); experiment: TOX21_p53_BLA_p4_ratio: Tox21 HCT-116 p53 Agonism Beta-lactamase Assay, Ratio, Phase 4 (AID 2283601)
Method in brief: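 HCT116 cells carrying an inducible beta-lactamase reporter were plated at 4000 cells/well, rested 5 h, then exposed to compounds in DMSO (217-fold dilution) for 16 h at 37C. CCF4-AM substrate was loaded 2 h at room temperature; 460/530 nm emission ratio scored gain-of-signal versus DMSO.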

[10] = Tanguay_ZF_120hpf_MORT_legacy: (Legacy) Oregon State University Tanguay Lab 120 Hour Post-fertilization zebrafish Assay for Mortality (AID 2283633)
Method in brief: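 5D WT zebrafish, chorion removed 4 hpf; 1 embryo/well from 6 hpf; static exposure to 120 hpf, 28C, dark, sealed. Final DMSO 0.64%. Readout: binary mortality, brightfield, 24 + 120 hpf; DMSO as negative control.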

[11] = Tanguay_ZF_120hpf_YSE_legacy: (Legacy) Oregon State University Tanguay Lab 120 Hour Post-fertilization zebrafish Assay for Yolk Sac Edema (AID 2283634)
Method in brief: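 Dechorionate (pronase, 4 hpf) → place one 6 hpf embryo per well → static compound exposure, sealed and foil-covered, 28C, to 120 hpf → record yolk sac edema as present or absent. Final DMSO 0.64%.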

[12] = Tanguay_ZF_120hpf_AXIS_legacy: (Legacy) Oregon State University Tanguay Lab 120 Hour Post-fertilization zebrafish Assay for Body Axis Malformation (AID 2283635);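 on AC50: potency for an increased fraction of larvae scored with body axis malformation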
Method in brief: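 Chorion is removed with pronase at 4 hpf, then single 6 hpf embryos are dosed (final DMSO 0.64%) and held statically at 28C in sealed, foil-covered plates. At 120 hpf body axis malformation is recorded as present or absent.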

[13] = Tanguay_ZF_120hpf_EYE_legacy: (Legacy) Oregon State University Tanguay Lab 120 Hour Post-fertilization zebrafish Assay for Eye Malformation (AID 2283636);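 further: binary presence or absence of eye malformation scored by brightfield in 120 hpf larvae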
Method in brief: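 Static waterborne exposure of dechorionated zebrafish embryos (strain Tropical 5D), 6 to 120 hpf, sealed plates at 28C, 0.64% DMSO vehicle. Eye malformation is scored as a binary endpoint, with gain of signal analysed relative to DMSO.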

[14] = Tanguay_ZF_120hpf_SNOU_legacy: (Legacy) Oregon State University Tanguay Lab 120 Hour Post-fertilization zebrafish Assay for Snout Malformation (AID 2283637)
Method in brief: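 Dechorionated zebrafish, individually housed from 6 hpf in covered, sealed wells at 28C with 0.64% DMSO vehicle, were examined at 120 hpf for snout malformation. Responses were binary and analysed positive-direction relative to DMSO.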

[15] = Tanguay_ZF_120hpf_JAW_legacy: (Legacy) Oregon State University Tanguay Lab 120 Hour Post-fertilization zebrafish Assay for Jaw Malformation (AID 2283638)
Method in brief: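 Steps: dechorionate 4 hpf embryos (pronase); plate 1/well at 6 hpf; add test chemical, 0.64% DMSO final; seal, cover, hold at 28C statically to 120 hpf; score jaw defect presence/absence microscopically. Dead embryos not scored.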

[16] = Tanguay_ZF_120hpf_PE_legacy: (Legacy) Oregon State University Tanguay Lab 120 Hour Post-fertilization zebrafish Assay for Pericardial Edema (AID 2283640)
Method in brief: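 Embryos from wild-type 5D adults were staged, then dosed in 0.64% DMSO. They were kept sealed in the dark at 28C until 120 hpf. Pericardial edema was then recorded as present or absent.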

[17] = Tanguay_ZF_120hpf_BRAI_legacy: (Legacy) Oregon State University Tanguay Lab 120 Hour Post-fertilization zebrafish Assay for Brain Malformation (AID 2283641)
Method in brief: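 Wild-type 5D larvae, static waterborne exposure to 120 hpf, 28C, 0.64% v/v DMSO. Brightfield scoring of brain defects, binary; dead embryos excluded. Positive ctrl 5uM trimethyltin chloride.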

[18] = Tanguay_ZF_120hpf_OTIC_legacy: (Legacy) Oregon State University Tanguay Lab 120 Hour Post-fertilization zebrafish Assay for Otic Vesicle Malformation (AID 2283639)
Method in brief: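 Binary scoring of otic vesicle defects at 120 hpf in zebrafish (Tropical 5D) held under static exposure at 28C, sealed and shaded, with final DMSO 0.64%. Embryos dying by 24 or 120 hpf excluded; fitted positively against DMSO.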

Measured: AC50

Cellular tumor antigen p53 (Homo sapiens), sequence (P04637 whole entry, looked up): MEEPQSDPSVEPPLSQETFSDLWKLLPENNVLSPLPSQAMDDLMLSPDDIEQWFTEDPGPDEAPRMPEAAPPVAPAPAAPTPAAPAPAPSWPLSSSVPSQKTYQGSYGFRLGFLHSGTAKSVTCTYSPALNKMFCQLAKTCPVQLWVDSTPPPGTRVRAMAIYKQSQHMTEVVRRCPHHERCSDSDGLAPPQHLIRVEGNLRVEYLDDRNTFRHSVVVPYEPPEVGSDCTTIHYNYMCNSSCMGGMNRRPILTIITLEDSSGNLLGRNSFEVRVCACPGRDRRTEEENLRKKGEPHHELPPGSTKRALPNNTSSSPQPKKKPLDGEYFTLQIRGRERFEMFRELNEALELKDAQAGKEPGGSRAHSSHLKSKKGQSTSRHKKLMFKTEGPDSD

C=CCc1ccc2c(c1)OCO2
not listed: [18]
inactive: all other assays above

c1ccc(N=Nc2ccccc2)cc1
not listed: [6] | [7] | [8] | [10]
inactive: all other assays above

CN(C)C(=O)Nc1ccc(Cl)cc1
not listed: [10]
inactive: all other assays above

O=C(O)C1C2CCC(O2)C1C(=O)O (stereo unspecified)
active: [2] 75.1 µM
not listed: [8] | [10] | [17] | [18]
inactive: all other assays above

O=C(N[C@H](c1ccccc1)[C@@H]1CN2CCC1CC2)c1c(Cl)ccc(C(F)(F)F)c1Cl
inactive: [3] | [4] | [8] | [11] | [14] | [18] | [16]
active: [1] 73.9 µM | [2] 51.9 µM | [9] 127 µM | [12] 1.27 µM

CN(C)c1ccccc1
not listed: [17]
inactive: all other assays above

CCN(CC)N=O
not listed: [17]
inactive: all other assays above

Cc1ccc([N+](=O)[O-])cc1
not listed: [7] | [10] | [12] | [17]
inactive: all other assays above
